Assay results reported in the supplement of paper PMC10849652.
The full data set covers some 7,900 targets. This sample favours those with a hit. About 0.6% of all pairs of compound and target were hits.

Columns and labels:
Assay in all cases: log2 fold change, soluble protein after heating vs DMSO (PISA); higher = thermal stabilisation; K562 cells, 10 uM, 30 min; active = over 0.2 and 3.5 SD of the protein, either way, in both replicates (recomputed)
[1] = compound: CS(=O)(=O)c1ccc(-c2cnc(N)c(C(=O)Nc3ccccc3)n2)cc1
Summary of the method: (§1)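 Aliquots of K562 cells (2×10^6 cells/mL) treated with 10 μM compound for 30 min were heated for 3 min over 48°C-58°C. After pooling and extraction in PBS with 0.5% NP-40 at 4°C, soluble protein from a 21,000xg, 90 min spin was quantified by TMTpro 16plex LC-MS/MS with channel sums equalised. Thermal stability is expressed against control samples, from duplicates, as a log2 fold change.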

crizotinib = compound: C[C@@H](Oc1cc(-c2cnn(C3CCNCC3)c2)cnc1N)c1c(Cl)ccc(F)c1Cl [crizotinib]
Summary of the method: as §1

[2] = compound: C[C@@H]1COCCN1C2=NC(=NC(=C2)C3(CC3)S(=O)(=O)C)C4=C5C=CNC5=CC=C4
Summary of the method: as §1

[3] = compound: C[C@H](C1=CC=C(C=C1)C(=O)NC2=C3C=CNC3=NC=C2)N
Summary of the method: as §1

duvelisib = compound: C[C@H](Nc1ncnc2nc[nH]c12)c1cc2cccc(Cl)c2c(=O)n1-c1ccccc1 [duvelisib]
Summary of the method: as §1

gandotinib = compound: Cc1cc(Nc2cc(CN3CCOCC3)c3nc(C)c(Cc4ccc(Cl)cc4F)n3n2)n[nH]1 [gandotinib]
Summary of the method: as §1

tozasertib = compound: Cc1cc(Nc2cc(N3CCN(C)CC3)nc(Sc3ccc(NC(=O)C4CC4)cc3)n2)n[nH]1 [tozasertib]
Summary of the method: as §1

[4] = compound: Cc1cc(SCc2sc(-c3ccc(C(F)(F)F)cc3)nc2C)ccc1OCC(=O)O
Summary of the method: as §1

doramapimod = compound: Cc1ccc(-n2nc(C(C)(C)C)cc2NC(=O)Nc2ccc(OCCN3CCOCC3)c3ccccc23)cc1 [doramapimod]
Summary of the method: as §1

ispinesib = compound: Cc1ccc(C(=O)N(CCCN)[C@@H](c2nc3cc(Cl)ccc3c(=O)n2Cc2ccccc2)C(C)C)cc1 [ispinesib]
Summary of the method: as §1

Measured: log2 fold change

BID isoform 2 (UniProt P55957)
Sequence of UniProt P55957 (P55957 whole entry, looked up): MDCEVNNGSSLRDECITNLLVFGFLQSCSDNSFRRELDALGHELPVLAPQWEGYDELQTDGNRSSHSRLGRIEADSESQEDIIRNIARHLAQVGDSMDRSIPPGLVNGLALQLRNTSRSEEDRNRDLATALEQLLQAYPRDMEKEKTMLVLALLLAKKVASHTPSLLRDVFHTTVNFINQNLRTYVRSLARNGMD
inactive: [1] 0.047 | crizotinib 0.087 | [3] -0.019 | duvelisib 0.049 | gandotinib -0.012 | tozasertib -0.012 | [4] -0.003 | doramapimod -0.013 | ispinesib 0.022
active: [2] 0.409

ALKBH5 (UniProt Q6P6C2)
Sequence of UniProt Q6P6C2 (Q6P6C2 whole entry, looked up): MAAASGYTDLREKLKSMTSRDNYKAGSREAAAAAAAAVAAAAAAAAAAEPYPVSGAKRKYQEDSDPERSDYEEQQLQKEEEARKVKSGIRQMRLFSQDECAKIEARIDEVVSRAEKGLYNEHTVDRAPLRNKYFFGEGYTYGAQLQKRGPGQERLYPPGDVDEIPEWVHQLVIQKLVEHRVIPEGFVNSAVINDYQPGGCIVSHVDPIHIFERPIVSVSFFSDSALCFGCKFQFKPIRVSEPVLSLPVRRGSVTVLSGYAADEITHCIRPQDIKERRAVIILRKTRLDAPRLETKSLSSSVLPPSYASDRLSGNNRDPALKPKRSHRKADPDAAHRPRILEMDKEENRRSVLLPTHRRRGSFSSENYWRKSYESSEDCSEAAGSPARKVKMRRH
inactive: [1] 0.048 | crizotinib 0.032 | [2] -0.11 | [3] 0.013 | duvelisib 0.012 | gandotinib 0.267 | tozasertib -0.167 | [4] -0.055 | doramapimod -0.01 | ispinesib 0.007

AK6 (UniProt Q9Y3D8)
inactive: [1] 0.151 | crizotinib -0.156 | [2] 0.175 | [3] 0.115 | duvelisib 0.075 | gandotinib -0.049 | tozasertib 0.036 | [4] 0.065 | doramapimod 0.008 | ispinesib -0.085

ABCA3 (UniProt Q99758)
active: crizotinib -0.361 | ispinesib -0.502
inactive: [1] 0.111 | [2] 0.174 | [3] 0.073 | duvelisib 0.035 | gandotinib 0.036 | tozasertib 0.005 | [4] 0.014 | doramapimod 0.031

ALDH1B1 (UniProt P30837)
inactive: [1] 0.054 | crizotinib -0.067 | [2] 0.12 | [3] -0.068 | duvelisib 0.021 | gandotinib -0.025 | tozasertib -0.011 | [4] 0.008 | doramapimod -0.006 | ispinesib 0.019

AP2B1 isoform 2 (UniProt P63010)
inactive: [1] 0.022 | crizotinib -0.029 | [2] -0.005 | [3] -0.161 | duvelisib 0.004 | gandotinib 0.016 | tozasertib -0.056 | [4] 0.007 | doramapimod -0.006 | ispinesib 0.014

ARHGAP1 (UniProt Q07960)
Sequence of UniProt Q07960 (Q07960 whole entry, looked up): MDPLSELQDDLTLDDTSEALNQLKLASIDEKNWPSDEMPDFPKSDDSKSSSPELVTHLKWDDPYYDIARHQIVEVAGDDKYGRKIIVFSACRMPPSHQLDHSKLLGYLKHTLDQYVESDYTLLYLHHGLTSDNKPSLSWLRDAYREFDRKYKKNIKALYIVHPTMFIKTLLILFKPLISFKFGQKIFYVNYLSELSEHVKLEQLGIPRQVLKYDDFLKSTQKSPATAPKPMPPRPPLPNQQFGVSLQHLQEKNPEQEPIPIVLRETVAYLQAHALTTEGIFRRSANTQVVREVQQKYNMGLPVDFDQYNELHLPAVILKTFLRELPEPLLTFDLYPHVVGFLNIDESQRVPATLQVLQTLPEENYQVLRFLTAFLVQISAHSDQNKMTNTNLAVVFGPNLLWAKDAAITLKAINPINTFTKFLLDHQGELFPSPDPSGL
active: ispinesib 0.235
inactive: [1] 0.011 | crizotinib 0.154 | [2] 0.038 | [3] -0.003 | duvelisib 0.057 | gandotinib 0.011 | tozasertib 0.046 | [4] 0 | doramapimod -0.039

ANP32E (UniProt Q9BTT0)
Sequence of UniProt Q9BTT0 (Q9BTT0 whole entry, looked up): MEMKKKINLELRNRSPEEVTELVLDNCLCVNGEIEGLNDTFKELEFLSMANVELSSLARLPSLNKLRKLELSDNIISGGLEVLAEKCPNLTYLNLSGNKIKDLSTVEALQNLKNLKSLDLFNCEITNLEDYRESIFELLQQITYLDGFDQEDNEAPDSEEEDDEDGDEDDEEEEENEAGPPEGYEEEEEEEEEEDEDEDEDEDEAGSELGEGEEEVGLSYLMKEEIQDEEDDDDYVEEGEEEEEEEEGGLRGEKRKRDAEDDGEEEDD
inactive: [1] -0.021 | crizotinib 0.055 | [2] 0.12 | [3] -0.16 | duvelisib 0.036 | gandotinib -0.082 | tozasertib 0.096 | [4] 0.026 | doramapimod -0.014 | ispinesib 0.002

ACP2 (UniProt P11117)
inactive: [1] 0.06 | crizotinib -0.051 | [2] 0.017 | [3] -0.016 | duvelisib 0.023 | gandotinib -0.071 | tozasertib 0 | [4] -0.031 | doramapimod 0.016 | ispinesib -0.036

ASNS (UniProt P08243)
inactive: [1] 0.003 | crizotinib -0.015 | [2] 0.044 | [3] -0.045 | duvelisib 0.025 | gandotinib 0.002 | tozasertib -0.018 | [4] -0.016 | doramapimod -0.026 | ispinesib 0.031

ATP13A3 (UniProt Q9H7F0)
Sequence of UniProt Q9H7F0 (Q9H7F0 whole entry, looked up): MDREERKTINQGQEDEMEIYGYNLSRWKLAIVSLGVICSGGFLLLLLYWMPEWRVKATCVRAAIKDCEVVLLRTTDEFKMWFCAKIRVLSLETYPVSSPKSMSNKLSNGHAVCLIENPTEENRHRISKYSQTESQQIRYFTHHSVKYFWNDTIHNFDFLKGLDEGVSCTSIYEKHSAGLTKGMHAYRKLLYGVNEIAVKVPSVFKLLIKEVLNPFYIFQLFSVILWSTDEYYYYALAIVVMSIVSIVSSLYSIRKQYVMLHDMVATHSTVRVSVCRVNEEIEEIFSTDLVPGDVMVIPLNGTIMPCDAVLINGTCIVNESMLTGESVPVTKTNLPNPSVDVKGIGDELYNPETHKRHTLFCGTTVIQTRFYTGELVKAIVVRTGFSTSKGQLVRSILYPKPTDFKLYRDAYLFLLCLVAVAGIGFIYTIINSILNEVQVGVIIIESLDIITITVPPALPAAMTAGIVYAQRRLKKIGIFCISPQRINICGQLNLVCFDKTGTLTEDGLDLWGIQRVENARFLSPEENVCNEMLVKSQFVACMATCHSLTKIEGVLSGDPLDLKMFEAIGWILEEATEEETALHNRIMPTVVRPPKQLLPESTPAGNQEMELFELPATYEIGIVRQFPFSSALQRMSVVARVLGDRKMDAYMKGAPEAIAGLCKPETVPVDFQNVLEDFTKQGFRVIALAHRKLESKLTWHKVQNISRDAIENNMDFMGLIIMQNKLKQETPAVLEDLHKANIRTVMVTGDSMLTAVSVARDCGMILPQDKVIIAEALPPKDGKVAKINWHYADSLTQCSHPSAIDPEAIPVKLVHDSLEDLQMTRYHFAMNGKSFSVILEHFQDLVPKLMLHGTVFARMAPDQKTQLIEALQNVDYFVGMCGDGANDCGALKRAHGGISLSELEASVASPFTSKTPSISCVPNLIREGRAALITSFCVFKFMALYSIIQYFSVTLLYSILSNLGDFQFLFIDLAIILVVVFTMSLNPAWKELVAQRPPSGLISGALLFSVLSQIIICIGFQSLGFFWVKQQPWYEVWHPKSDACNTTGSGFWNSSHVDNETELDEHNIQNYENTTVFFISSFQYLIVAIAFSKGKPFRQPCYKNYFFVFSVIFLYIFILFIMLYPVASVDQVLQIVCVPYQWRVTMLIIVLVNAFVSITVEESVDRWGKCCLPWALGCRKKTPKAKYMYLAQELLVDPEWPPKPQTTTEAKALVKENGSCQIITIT
inactive: [1] 0.076 | crizotinib -0.251 | [2] -0.037 | [3] 0.056 | duvelisib 0.09 | gandotinib 0 | tozasertib -0.118 | [4] -0.043 | doramapimod 0.045 | ispinesib -0.251

ATP5ME (UniProt P56385)
Sequence of UniProt P56385 (P56385 whole entry, looked up): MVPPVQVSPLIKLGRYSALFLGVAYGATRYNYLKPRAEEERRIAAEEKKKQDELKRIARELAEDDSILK
inactive: [1] -0.016 | crizotinib 0.101 | [2] 0.102 | [3] -0.046 | duvelisib 0 | gandotinib 0.001 | tozasertib 0.008 | [4] -0.016 | doramapimod 0.033 | ispinesib 0.078

ANXA5 (UniProt P08758)
Sequence of UniProt P08758 (P08758 whole entry, looked up): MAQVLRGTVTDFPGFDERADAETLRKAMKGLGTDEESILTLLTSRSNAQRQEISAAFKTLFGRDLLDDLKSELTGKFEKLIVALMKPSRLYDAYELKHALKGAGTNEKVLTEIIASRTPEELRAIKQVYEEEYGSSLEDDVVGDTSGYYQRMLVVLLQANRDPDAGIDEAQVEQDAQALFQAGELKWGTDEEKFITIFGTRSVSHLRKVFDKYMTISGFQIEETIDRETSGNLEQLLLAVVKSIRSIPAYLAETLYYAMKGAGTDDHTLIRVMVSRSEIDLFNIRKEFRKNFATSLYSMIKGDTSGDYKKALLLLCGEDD
inactive: [1] 0.03 | crizotinib 0.045 | [2] 0.108 | [3] -0.002 | duvelisib 0.043 | gandotinib -0.083 | tozasertib 0.041 | [4] 0.052 | doramapimod -0.059 | ispinesib 0.006

AKAP8 (UniProt O43823)
inactive: [1] 0.047 | crizotinib -0.104 | [2] 0.077 | [3] 0.062 | duvelisib 0.032 | gandotinib -0.036 | tozasertib 0.005 | [4] 0.061 | doramapimod 0.033 | ispinesib -0.103

BECN1 (UniProt Q14457)
active: duvelisib 0.283
inactive: [1] 0.141 | crizotinib -0.126 | [2] 0.043 | [3] 0.093 | gandotinib 0.138 | tozasertib 0.034 | [4] -0.066 | doramapimod -0.004 | ispinesib -0.019

ARMC8 (UniProt Q8IUR7)
Sequence of UniProt Q8IUR7 (Q8IUR7 whole entry, looked up): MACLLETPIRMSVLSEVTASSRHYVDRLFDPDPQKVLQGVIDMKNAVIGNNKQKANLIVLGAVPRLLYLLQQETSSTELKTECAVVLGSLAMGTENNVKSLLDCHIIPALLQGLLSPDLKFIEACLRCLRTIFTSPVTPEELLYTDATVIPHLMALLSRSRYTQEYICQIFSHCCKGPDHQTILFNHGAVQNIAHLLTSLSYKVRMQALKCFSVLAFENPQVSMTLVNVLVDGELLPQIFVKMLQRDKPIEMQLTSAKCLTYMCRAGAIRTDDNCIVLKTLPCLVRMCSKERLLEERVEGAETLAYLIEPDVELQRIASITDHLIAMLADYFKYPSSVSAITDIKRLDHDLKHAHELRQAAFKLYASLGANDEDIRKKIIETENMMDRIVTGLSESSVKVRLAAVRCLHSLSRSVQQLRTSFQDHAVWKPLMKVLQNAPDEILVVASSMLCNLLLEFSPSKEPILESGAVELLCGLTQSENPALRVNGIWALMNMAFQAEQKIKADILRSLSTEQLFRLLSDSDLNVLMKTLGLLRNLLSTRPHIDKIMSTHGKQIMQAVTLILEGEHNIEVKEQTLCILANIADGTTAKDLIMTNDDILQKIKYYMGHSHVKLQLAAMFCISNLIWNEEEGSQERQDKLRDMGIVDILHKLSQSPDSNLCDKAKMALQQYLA
inactive: [1] 0.005 | crizotinib 0.013 | [2] 0.005 | [3] -0.015 | duvelisib 0.07 | gandotinib -0.045 | tozasertib 0.063 | [4] 0.165 | doramapimod 0.014 | ispinesib 0.051

BPHL (UniProt Q86WA6)
Sequence of UniProt Q86WA6 (Q86WA6 whole entry, looked up): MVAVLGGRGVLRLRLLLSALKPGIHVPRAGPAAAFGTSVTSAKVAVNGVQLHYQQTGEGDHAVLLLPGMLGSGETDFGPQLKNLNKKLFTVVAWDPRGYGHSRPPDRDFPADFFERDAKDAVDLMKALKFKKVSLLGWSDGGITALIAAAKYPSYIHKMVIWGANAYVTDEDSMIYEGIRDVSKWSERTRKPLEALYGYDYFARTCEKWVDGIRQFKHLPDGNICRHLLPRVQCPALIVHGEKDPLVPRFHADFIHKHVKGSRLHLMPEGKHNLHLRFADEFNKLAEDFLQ
inactive: [1] 0.02 | crizotinib -0.036 | [2] 0.008 | [3] -0.059 | duvelisib 0.024 | gandotinib 0.05 | tozasertib 0.192 | [4] -0.01 | doramapimod 0.004 | ispinesib 0.01

AFDN isoform 5 (UniProt P55196)
inactive: [1] 0.027 | crizotinib -0.154 | [2] 0.04 | [3] -0.094 | duvelisib -0.016 | gandotinib -0.159 | tozasertib -0.029 | [4] 0.063 | doramapimod 0.009 | ispinesib -0.002

ARMC10 (UniProt Q8N2F6)
Sequence of UniProt Q8N2F6 (Q8N2F6 whole entry, looked up): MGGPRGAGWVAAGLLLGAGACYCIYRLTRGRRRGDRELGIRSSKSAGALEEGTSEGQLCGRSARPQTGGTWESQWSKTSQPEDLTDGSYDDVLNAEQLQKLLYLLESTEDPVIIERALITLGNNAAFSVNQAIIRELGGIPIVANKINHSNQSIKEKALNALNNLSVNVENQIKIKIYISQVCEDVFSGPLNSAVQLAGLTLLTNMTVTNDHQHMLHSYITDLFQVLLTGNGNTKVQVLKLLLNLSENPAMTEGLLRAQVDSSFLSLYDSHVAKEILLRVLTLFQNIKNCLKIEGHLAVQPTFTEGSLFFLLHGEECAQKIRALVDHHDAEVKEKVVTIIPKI
inactive: [1] 0.002 | crizotinib -0.04 | [2] 0.016 | [3] 0.006 | duvelisib 0.033 | gandotinib -0.09 | tozasertib 0.065 | [4] 0.108 | doramapimod 0.018 | ispinesib 0.027

AGPS (UniProt O00116)
inactive: [1] 0.016 | crizotinib -0.038 | [2] 0.048 | [3] -0.053 | duvelisib 0.099 | gandotinib -0.047 | tozasertib -0.005 | [4] 0.19 | doramapimod 0.018 | ispinesib 0.015

ARFRP1 (UniProt Q13795)
inactive: [1] -0.024 | crizotinib -0.004 | [2] 0.091 | [3] -0.027 | duvelisib 0.019 | gandotinib -0.159 | tozasertib -0.03 | [4] -0.069 | doramapimod 0.003 | ispinesib 0.027

BRD8 (UniProt Q9H0E9)
inactive: [1] 0 | crizotinib -0.021 | [2] 0.018 | [3] 0.06 | duvelisib -0.009 | gandotinib -0.013 | tozasertib 0.046 | [4] -0.054 | doramapimod 0.023 | ispinesib -0.022

AFG1L (UniProt Q8WV93)
Sequence of UniProt Q8WV93 (Q8WV93 whole entry, looked up): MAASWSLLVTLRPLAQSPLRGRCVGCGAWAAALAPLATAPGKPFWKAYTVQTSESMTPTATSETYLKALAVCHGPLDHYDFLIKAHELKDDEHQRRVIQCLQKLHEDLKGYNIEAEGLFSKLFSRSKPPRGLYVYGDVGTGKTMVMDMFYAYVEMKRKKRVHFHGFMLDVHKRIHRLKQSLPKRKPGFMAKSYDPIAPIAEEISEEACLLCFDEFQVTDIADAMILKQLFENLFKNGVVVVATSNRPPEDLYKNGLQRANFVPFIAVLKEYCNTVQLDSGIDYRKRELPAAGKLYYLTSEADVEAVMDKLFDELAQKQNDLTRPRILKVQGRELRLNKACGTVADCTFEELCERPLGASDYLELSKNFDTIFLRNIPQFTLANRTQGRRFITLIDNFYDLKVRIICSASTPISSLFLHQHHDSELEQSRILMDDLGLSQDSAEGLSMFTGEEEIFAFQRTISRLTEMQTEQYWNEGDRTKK
inactive: [1] -0.04 | crizotinib -0.027 | [2] 0.074 | [3] 0.001 | duvelisib 0.078 | tozasertib -0.147 | [4] -0.019 | doramapimod 0.002 | ispinesib -0.253

BAD (UniProt Q92934)
Sequence of UniProt Q92934 (Q92934 whole entry, looked up): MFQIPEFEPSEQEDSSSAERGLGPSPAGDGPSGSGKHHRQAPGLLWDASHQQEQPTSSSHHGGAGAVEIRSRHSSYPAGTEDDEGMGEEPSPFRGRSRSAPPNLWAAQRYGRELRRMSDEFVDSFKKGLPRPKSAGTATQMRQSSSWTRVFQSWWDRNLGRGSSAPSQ
inactive: [1] 0.171 | crizotinib 0.076 | [2] 0.076 | [3] -0.036 | duvelisib 0.081 | gandotinib 0.018 | [4] -0.033 | doramapimod 0.003 | ispinesib 0.025

ACADM isoform 2 (UniProt P11310)
inactive: [1] 0.075 | crizotinib 0.022 | [2] 0.018 | [3] -0.073 | duvelisib 0.018 | gandotinib 0.049 | tozasertib -0.022 | [4] -0.01 | doramapimod -0.059 | ispinesib 0.052

ATP6V0A1 isoform 3 (UniProt Q93050)
inactive: [1] -0.041 | crizotinib -0.349 | [2] -0.27 | [3] 0.225 | duvelisib -0.093 | gandotinib 0.094 | tozasertib 0.073 | [4] 0.144 | doramapimod 0.152
active: ispinesib -0.446

APH1A (UniProt Q96BI3)
inactive: [1] 0.048 | crizotinib -0.151 | [3] 0.021 | duvelisib 0.035 | gandotinib -0.075 | tozasertib 0.015 | [4] -0.036 | doramapimod 0.073
